Inconclusive results are not listed. A call without a number means that no potency is given here. Calls of active or inactive are those of the source. Calls follow the shape of the dose curve; as a rule, active = well fitted cell-killing curve with a large enough effect in the repeat runs; inconclusive = weak or mixed curves; inactive = flat fitted curve, though single readings scatter.
Assay: qHTS RealTime-Glo MT Cell Viability Assay in HepG2 cells - 8 hour (AID 1224873); also: nearly all actives have a fitted effect of over 55% in size
Conditions: RealTime-Glo luminescence; series mostly up to 76.8 µM
Description: National Center for Advancing Translational Sciences [NCATS]
NIH Chemical Genomics Center [NCGC]
U.S. Environmental Protection Agency [EPA]
National Institutes of Environmental Health Sciences [NIEHS]
National Toxicology Program [NTP]
U.S. Food and Drug Administration [FDA]
Measure of cell viability is critical in the cell-base assay. Analysis of cell viability is necessary for the characterization of cell responses to cytotoxic drugs and environmental stress. A RealTime-Glo MT Cell Viability Assay to monitor cell viability in real time of continues cell culture during 40 hours of compound treatment was used to screen Tox21 10K library compounds in HepG2 cells. The RealTime-Glo MT Cell Viability Assay is a nonlytic, homogeneous, bioluminescent method to measure cell viability in real time using a simple, plate-based method. The assay involves adding NanoLuc luciferase and a cell-permeant prosubstrate to cells in culture. Viable cells reduce the proprietary prosubstrate to generate a substrate for NanoLuc luciferase. This substrate diffuses from cells into the surrounding culture medium, where it is rapidly used by the NanoLuc Enzyme to produce a luminescent signal. The signal correlates with the number of viable cells, making the assay well suited for cytotoxicity studies.
Tox21 Assay Protocol Summary:
The mixture of HepG2 cell suspension and reagents were dispensed at 600cells/6 ul/well in 1536-well tissue culture treated black solid bottom plates using a Multidrop dispenser. After the assay plates were incubated at a 37 C/5% CO2 incubator for 5 hours, 23 nL of compounds dissolved in DMSO, positive and negative controls was transferred to the assay plate by a pintool work station. The plates were incubated at 37 C for 40 hours. The luminescence intensity were measured at 0h, 8h, 16h, 24h, 32h and 40h time points using ViewLux plate reader during compound treatment.
Potency is read from the fitted curve at half-maximal effect.

Q: Which Potency does the source give for `CC(=O)OCC(=O)[C@@]12OC(C)(C)O[C@@H]1C[C@H]1[C@@H]3C[C@H](F)C4=CC(=O)C=C[C@]4(C)[C@@]3(F)[C@@H](O)C[C@@]12C` here?
A: inactive

Q: With `CC(C)(C)C(=O)C(Oc1ccc(Cl)cc1)n1ccnc1` (stereo not given) as the molecule, how does the Potency read?
A: inactive

Q: For `CCCOC(=O)c1ccc(N)cc1`, which Potency is on record?
A: inactive

Q: Which Potency does the source give for `Oc1cc(O)c(Cl)cc1Cl` here?
A: inactive

Q: With `O=C(C(=O)c1ccccc1)c1ccccc1` as the molecule, how does the Potency read?
A: inactive

Q: Which Potency does the source give for `O=C(NCCCN1CCOCC1)c1ccc(Cl)cc1` here?
A: inactive

Q: Which Potency does the source give for `CC1=C(C=O)C(C)(C)CCC1` here?
A: inactive

Q: Which Potency does the source give for `CC(C)CCCC(=O)O` here?
A: inactive

Q: For `CCOC(=O)C(C)Oc1ccc(Oc2nc3ccc(Cl)cc3o2)cc1` (stereo not given), which Potency is on record?
A: 15.5 µM (active)

Q: Which Potency does the source give for `CO[Si](C)(OC)OC` here?
A: inactive

Q: With `Fc1ccccc1[C@@H](F)COC1CCC(Nc2ncnc3[nH]ncc23)CC1` (stereo not given in full) as the molecule, how does the Potency read?
A: inactive

Q: With `C=C(C)C(=O)OCCOC(=O)CC(C)=O` as the molecule, how does the Potency read?
A: inactive

Q: For `CCN(Cc1cccc(S(=O)(=O)O)c1)c1ccc(C(=C2C=CC(=[N+](CC)Cc3cccc(S(=O)(=O)[O-])c3)C=C2)c2ccccc2)cc1`, which Potency is on record?
A: inactive

Q: For `CC1C2CC(CC2C2CCCC(O)C2)C1(C)C` (stereo not given), which Potency is on record?
A: inactive

Q: For `CC(=O)Nc1ccc(N)cc1`, which Potency is on record?
A: inactive

Q: For `Nc1nccs1`, which Potency is on record?
A: inactive

Q: With `C1COCO1` as the molecule, how does the Potency read?
A: inactive

Q: With `CC(=O)Oc1ccc2c(c1)CC[C@@H]1[C@@H]2CC[C@]2(C)[C@@H](O)CC[C@@H]12` as the molecule, how does the Potency read?
A: inactive

Q: Which Potency does the source give for `N#C/C(=C1\SCC(c2ccccc2Cl)S1)n1ccnc1` (stereo not given) here?
A: inactive

Q: Which Potency does the source give for `CCCCCCCCCCOS(=O)(=O)O` here?
A: inactive

Q: Which Potency does the source give for `Cc1nccn1-c1ccc(Sc2cccc(C3(C(N)=O)CCOCC3)c2)cc1` here?
A: inactive

Q: Which Potency does the source give for `CCOC(=O)OCC` here?
A: inactive

Q: With `O=c1[nH]c2ccc(S(=O)CCN3CCC(Cc4ccc(F)cc4)CC3)cc2o1` (stereo not given) as the molecule, how does the Potency read?
A: inactive

Q: With `CNC(=O)N(c1ccccc1)c1ccccc1` as the molecule, how does the Potency read?
A: inactive

Q: With `CCOC(=O)/C=C/C(=O)O` as the molecule, how does the Potency read?
A: inactive

Q: For `O=C(O)c1ccccc1NCCc1ccccc1`, which Potency is on record?
A: inactive

Q: Which Potency does the source give for `CCCCN(CCCC)CCCOC(=O)c1ccc(N)cc1` here?
A: inactive

Q: For `CCNC(=O)N1CCN(CCCC(c2ccc(F)cc2)c2ccc(F)cc2)CC1`, which Potency is on record?
A: inactive

Q: Which Potency does the source give for `N#C[C@@H]1C[C@@H]2C[C@@H]2N1C(=O)[C@@H](N)C12CC3CC(CC(O)(C3)C1)C2` here?
A: inactive

Q: For `CC(C)(C)C(=O)O`, which Potency is on record?
A: inactive

Q: For `CCOCCn1c(C2CCN(CCc3ccc(C(C)(C)C(=O)O)cc3)CC2)nc2ccccc21`, which Potency is on record?
A: inactive

Q: With `CN1CCN(c2c(F)cc3c(=O)c(C(=O)O)cn4c3c2OCN4C)CC1` as the molecule, how does the viability change, negative = cytotoxic read?
A: 8.52% [at 15.8 µM] (inactive)

Q: For `CC(=O)Nc1ccccc1C`, which Potency is on record?
A: inactive

Q: With `COc1ccccc1N=Nc1c(S(=O)(=O)O)cc2cc(S(=O)(=O)O)cc(NC(C)=O)c2c1O` as the molecule, how does the Potency read?
A: inactive

Q: For `CC1=CC(=O)CC(C)(C)C1(O)/C=C/C(C)=C\C(=O)O` (stereo not given), which Potency is on record?
A: inactive

Q: For `COCC(O)CO` (stereo not given), which Potency is on record?
A: inactive

Q: With `CC1CC(=O)NN=C1c1ccc(NCC(C)(C)NCC(O)COc2cc(Cl)ccc2C#N)cc1` (stereo not given) as the molecule, how does the Potency read?
A: inactive

Q: Which Potency does the source give for `CC(Cl)C(Cl)Cl` (stereo not given) here?
A: inactive

Q: Which Potency does the source give for `CN(C)CCOC1=Cc2ccccc2Sc2ccc(Cl)cc21` here?
A: inactive

Q: Which Potency does the source give for `CC(C)(C)CC(C)(C)c1ccc(OCCO)cc1` here?
A: inactive
